PABP1 MLLE inh – blocks PAM2 peptide binding to the PABP1 MLLE domain; inhibition, % at 20 µM; GST-MLLE / FITC-PAM2 fluorescence polarization; 360,000 compounds, 0.36% hits; AID 588489; P11940; in the data active = inhibition above about 35%, passing the limit was not always enough;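 also: plate controls were DMSO wells with GST-MLLE for no effect and wells lacking GST-MLLE protein for full effect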
APOBEC3A inh – human APOBEC3A DNA deaminase inhibition; inhibition, % at 20 µM; 330,000 compounds, 0.41% hits; P31941; recombinant A3A, FAM/TAMRA ssDNA deamination fluorescence;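 active = at least 40% inhibition at 20 µM here, with at most 30% in a related deaminase screen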;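 also: plate controls were A3A with DMSO for no effect and wells lacking A3A enzyme for full effect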
Target sequence (P31941 whole entry, looked up): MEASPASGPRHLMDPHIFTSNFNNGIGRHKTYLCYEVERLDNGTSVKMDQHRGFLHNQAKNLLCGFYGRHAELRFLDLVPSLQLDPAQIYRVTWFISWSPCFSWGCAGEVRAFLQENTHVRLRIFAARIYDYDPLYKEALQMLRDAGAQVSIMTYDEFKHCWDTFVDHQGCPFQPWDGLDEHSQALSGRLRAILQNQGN
A3G deaminase – blocks human APOBEC3G single-stranded DNA deamination; Q9HC16; recombinant A3G, ssDNA deamination FAM/TAMRA fluorescence; inhibition, % at 20 µM; 330,000 compounds, 0.28% hits; AID 493012;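 active = inhibition of at least 40% at 20 µM, with no more than 30% in the related APOBEC3A deaminase screen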;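 also: plate controls were DMSO wells with A3G for no effect and wells lacking A3G enzyme for full effect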
Target sequence (Q9HC16 whole entry, looked up): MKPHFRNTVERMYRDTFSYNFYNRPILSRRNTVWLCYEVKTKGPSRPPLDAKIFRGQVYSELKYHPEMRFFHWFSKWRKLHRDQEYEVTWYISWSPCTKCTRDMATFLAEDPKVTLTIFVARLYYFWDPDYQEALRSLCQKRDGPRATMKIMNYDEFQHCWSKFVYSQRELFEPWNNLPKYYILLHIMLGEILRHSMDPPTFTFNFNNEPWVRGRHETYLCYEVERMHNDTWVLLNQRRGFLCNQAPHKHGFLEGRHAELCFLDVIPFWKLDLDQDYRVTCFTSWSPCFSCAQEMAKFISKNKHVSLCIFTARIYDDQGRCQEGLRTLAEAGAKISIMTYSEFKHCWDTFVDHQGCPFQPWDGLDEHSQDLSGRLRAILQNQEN
PHOSPHO1 block – blocks human PHOSPHO1 phosphatase activity; Q8TCT1; recombinant PHOSPHO1, absorbance phosphatase assay; inhibition, % at 13.3 µM; 290,000 compounds, 1.1% hits; in the data active = inhibition above about 60%
PABP FP inh – PABP-poly(A) binding inhibition; PABP-poly(A) RNA binding, fluorescence polarization; P11940; 290,000 compounds, 1% hits; calls only at 35 µM;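 also: calls also rest on retests at 20 µM and on dose response follow-up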
eIF4H inh – inhibitors of RNA binding by human eIF4H. Q15056. eIF4H fluorescence polarization binding assay. inhibition, % at 35 µM. 290,000 compounds, 0.94% hits;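 also: calls also rest on retests at 20 µM and on dose response follow-up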
* = called active by the depositor. In the library only some 2.6% were active in any assay of this set; here they are far more common. Unless noted, no rule for the calls is given here.

For COc1ccc(CCNc2nc(-c3ccc(F)cc3)c(CC(=O)O)s2)cc1OC the results were PABP1 MLLE inh -53, APOBEC3A inh 1, A3G deaminase 36, PHOSPHO1 block 2, PABP FP inh active and eIF4H inh 80.
Cc1noc(C)c1CSCC(=O)OCC(=O)Nc1sccc1C#N was read as PABP1 MLLE inh 0, APOBEC3A inh 2, A3G deaminase -2, PHOSPHO1 block -11, PABP FP inh active and eIF4H inh 58*.
Cc1cccn2c(=O)c3cc(C(=O)NCCCn4ccnc4)n(C)c3nc12 was read as PABP1 MLLE inh 15, PHOSPHO1 block 11, PABP FP inh active and eIF4H inh 91*.
`COc1ccccc1N1CCN(Cc2cc(Br)c(O)c3ncccc23)CC1` gave PABP1 MLLE inh 10, APOBEC3A inh -4, A3G deaminase -3, PHOSPHO1 block 78*, PABP FP inh inactive and eIF4H inh 18.
O=C(O)COc1ccccc1C(Nc1ccccn1)c1cc(Cl)c2cccnc2c1O (stereo not given) was read as PABP1 MLLE inh 32, APOBEC3A inh 4, A3G deaminase -7, PHOSPHO1 block 21, PABP FP inh active and eIF4H inh 54*.
`COc1cccc(C(NC(C)=O)c2nc(-c3cccs3)cs2)c1` (stereo not given) gave PABP1 MLLE inh 11.
COc1ccc(CNC(=O)c2cn(Cc3ccccc3OC)c(=O)s2)cc1 was read as PABP1 MLLE inh -3.
Screening COc1nc(-c2ccc(Cl)cc2)ccc1-c1noc(-c2ccco2)n1 returned PABP1 MLLE inh -135, APOBEC3A inh 38, A3G deaminase 14, PHOSPHO1 block 80*, PABP FP inh inactive and eIF4H inh -18.
CC(=O)Nc1ccc(NC(=O)C(C)OC(=O)c2ccc3ccccc3n2)cc1 (stereo not given) was read as PABP1 MLLE inh -10, APOBEC3A inh -4 and A3G deaminase -7.
Screening CCOc1ccc2[nH]c(SCC(=O)OC)c([N+](=O)[O-])c2c1 returned PABP1 MLLE inh 54*, APOBEC3A inh -3, A3G deaminase -2, PHOSPHO1 block 32, PABP FP inh active and eIF4H inh 54*.
`Cc1ccc(CN2CCN(C3CCOCC3)CC2CCO)cc1` (stereo not given) gave PABP1 MLLE inh 1, APOBEC3A inh 0, A3G deaminase -3, PHOSPHO1 block 40, PABP FP inh inactive and eIF4H inh -8.
For CNc1cncc(-c2ccc(OC)cc2)n1 the results were PABP1 MLLE inh 3.
Screening COc1ccc2nc(Cl)c(C3CC(c4ccco4)=NN3C(=O)CCCC(=O)O)cc2c1 (stereo not given) returned PABP1 MLLE inh 1, APOBEC3A inh 12, A3G deaminase 9, PHOSPHO1 block 12, PABP FP inh inactive and eIF4H inh 68.
Screening Cc1ccc(C)c(S(=O)(=O)/N=C2\C=C(NS(=O)(=O)c3ccccc3)C(=O)c3ccccc32)c1 returned PABP1 MLLE inh 13, APOBEC3A inh 4, A3G deaminase 5, PHOSPHO1 block 28, PABP FP inh inactive and eIF4H inh 16.
Cc1ccc2c(c1)C1C=CCC1C(C(=O)O)N2 (stereo not given) was read as PHOSPHO1 block 46, PABP FP inh inactive and eIF4H inh 89.
Nc1cc(Nc2ccccc2)c2nonc2c1[N+](=O)[O-] was read as PABP1 MLLE inh 56*, APOBEC3A inh -4, A3G deaminase -9, PHOSPHO1 block 15, PABP FP inh inactive and eIF4H inh -6.
O=C(Nc1cc(C(F)(F)F)ccc1N1CCCC1)C1CC(=O)N(Cc2ccccc2)C1 (stereo not given) was read as PABP1 MLLE inh 18.
For Cc1nc(-c2ccccc2)cc(-c2ccccc2)n1 the results were PABP1 MLLE inh 9, APOBEC3A inh 1 and A3G deaminase -4.
Cc1ccc(NCc2nc3ccccc3n2C)cc1C was read as PABP1 MLLE inh -10, APOBEC3A inh -8, A3G deaminase 4, PHOSPHO1 block 60*, PABP FP inh inactive and eIF4H inh 1.
`O=C(O)CCCN1C(=O)C(=O)/C(=C(/O)c2ccc(Cl)cc2)C1c1ccccc1` (stereo not given) gave PABP1 MLLE inh 51*, APOBEC3A inh -4, A3G deaminase -8, PHOSPHO1 block -4, PABP FP inh inactive and eIF4H inh -2.
Screening Cc1cc(CN(C)C(=O)c2cc(COc3ccc(F)cc3Cl)on2)n[nH]1 returned PABP1 MLLE inh 6, APOBEC3A inh -1, A3G deaminase -4, PHOSPHO1 block 60*, PABP FP inh inactive and eIF4H inh -4.
Screening Cc1c(C(=O)N(CCc2ccccc2)Cc2ccccc2)cccc1[N+](=O)[O-] returned PABP1 MLLE inh 11, APOBEC3A inh -1, A3G deaminase 0, PHOSPHO1 block 14, PABP FP inh inactive and eIF4H inh 6.
Screening CN(C)/N=C/C=C1\CC/C(=C\c2ccc(Br)cc2)C1=O returned PABP1 MLLE inh -55, APOBEC3A inh -4, A3G deaminase -9, PHOSPHO1 block -16, PABP FP inh active and eIF4H inh 67*.
`CC1(C)CC(=O)c2cc(OCC(=O)N3CCCCCC3)ccc2O1` gave PABP1 MLLE inh 1, APOBEC3A inh -1, A3G deaminase -5, PHOSPHO1 block 16, PABP FP inh inactive and eIF4H inh 8.
For CCCN(CC(=O)Nc1ccccc1C)C(=O)COC(=O)CSc1ccc([N+](=O)[O-])cc1 the results were PABP1 MLLE inh 40*, APOBEC3A inh -1 and A3G deaminase -6.
Screening CC(CNC(=O)c1ccc(OC2CCN(Cc3ccccn3)CC2)cc1)c1ccccc1 (stereo not given) returned PABP1 MLLE inh -4, APOBEC3A inh 3, A3G deaminase -6, PHOSPHO1 block 15, PABP FP inh inactive and eIF4H inh -9.
`Cc1ccc2c3c(cccc13)-c1ccccc1C2=O` gave PABP1 MLLE inh 48*, APOBEC3A inh -2, A3G deaminase -5, PHOSPHO1 block -15, PABP FP inh active and eIF4H inh 90*.
Screening Oc1ccc(CNc2ccccc2F)c2cccnc12 returned PABP1 MLLE inh 33, APOBEC3A inh -3, A3G deaminase 2, PHOSPHO1 block 97*, PABP FP inh inactive and eIF4H inh 11.
`COc1ccc2nc(-c3ccco3)c(-c3ccco3)nc2c1` gave PABP1 MLLE inh 40*, APOBEC3A inh 92, A3G deaminase 83, PHOSPHO1 block 40, PABP FP inh active and eIF4H inh 98*.
For CC1(C)Nc2ccc(O)cc2-c2c1ssc2=S the results were PABP1 MLLE inh 17, APOBEC3A inh 0, A3G deaminase -5, PHOSPHO1 block 21, PABP FP inh active and eIF4H inh 80.
`CCn1c(O)c(C#N)c(C)cc1=O` gave PABP1 MLLE inh 13, APOBEC3A inh -7, A3G deaminase -5, PHOSPHO1 block -2, PABP FP inh inactive and eIF4H inh 78*.
